Here are results for 93 compounds from PubChem BioAssay AID449762 (Southern Research Specialized Biocontainment Screening …, 2010).

Where “and” joins values, the source holds several entries; their conditions need not be identical. Equal entries are not always repeated. Among all 330,000 compounds or so, about 1,900 (0.58%) were called active. About 4% were inconclusive and are not listed. Cut-off read from the data, not from the text of the source: inconclusive = inhibition above about 70% without an active follow-up result; inactive = below that. The list is a sample of the results. Entries with a potency or affinity are not part of this list.

The assay in a line: M. tuberculosis growth inhibition, HTS (AID 449762).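 Note: bacterial growth assessed after seven days of incubation.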 The following applies: M. tuberculosis H37Rv growth inhibition, 7H9 media; at 25 µM; active compounds read high.
For `COc1ccc(N2CC(C(=O)N3CCN(Cc4ccc5c(c4)OCO5)CC3)CC2=O)cc1` (stereo not drawn), the inhibition is -6.83% (inactive). In the case of `COc1ccc(/C=C2\CCCC3C2=NN(C(=O)CSc2ncn[nH]2)C3c2ccc(OC)cc2)cc1` (stereo not drawn) it was 8.82% (inactive); in that of `O=c1cc(CNc2cc(C(F)(F)F)cc(C(F)(F)F)c2)nc2sccn12`, 3.54% (inactive). To `COC(=O)CN(c1ccc2c(c1)OCCO2)S(=O)(=O)c1ccccc1` belongs -5.06% (inactive); to `COc1ccc2c(c1)c(C(C)=O)c(C)n2CCc1ccccc1`, -7.55% (inactive). On to `CC(=O)c1c(C)n(Cc2ccccc2)c2ccc(O)cc12`, for which the inhibition was -1.54% (inactive). In the case of `Cn1cc(CNC(=O)c2cc(COc3ccc4c(c3)CCCC4)on2)cn1` it was 7.16% (inactive); in that of `CN(C)c1oc(/C=C/c2ccccc2)nc1C#N`, 2.83% (inactive); in that of `Cc1ccc(C(=O)NC(C)C2CCCO2)o1` (stereo not drawn), -14.8% (inactive). In the case of `Cc1ccc(S(=O)(=O)N2CCCCC2C(=O)N2CCN(C)CC2)cc1` (stereo not drawn) it was -3.69% (inactive). Consider `CN(C)c1cccc(/C=C(\C#N)c2ccccc2)c1`, for which the inhibition was 11.4% (inactive). To `CC(C)(C=O)C1=CC(=O)c2ccccc2C1=O` belongs -5.62% (inactive); to `CC1=CC(=O)c2ccccc2C1=O`, -6.06% (inactive) and 0.39% (inactive); to `COc1ccccc1-n1c(CNC(=O)c2ccco2)nnc1SCC(=O)Nc1cc(C)ccc1C`, -9.93% (inactive).

Consider `CCCCCCNc1nc(-c2ccc(OC)cc2)c(CCC(=O)O)s1`, for which the inhibition was 31% (inactive).

For the compound `Fc1ccc2[nH]c3c(NCCN4CCOCC4)ncnc3c2c1`, the inhibition was 1.25% (inactive). To `Cc1ccc2[nH]c3c(NCc4ccccc4)ncnc3c2c1` belongs 67.8% (inactive); to `COc1ccc(CCNc2ncnc3c2[nH]c2cc(OC)c(OC)cc23)cc1OC`, -4.75% (inactive); to `COc1ccc(CNc2ncnc3c2[nH]c2ccccc23)cc1`, 59.2% (inactive). In the case of `C=CCn1c(SCC(=O)c2c(N)n(CCC)c(=O)n(C)c2=O)nc2sc(CC)cc2c1=O` it was 0.69% (inactive); in that of `CSc1ccc(/C=C/C(=O)OCC(=O)c2ccc[nH]2)cc1`, 5.61% (inactive); in that of `O=C(O)CC(C(=O)NCc1ccccc1)C1CCCO1` (stereo not drawn), -7.82% (inactive).

Consider `COc1cc(NC(=O)c2cnc(N)o2)cc(C(=O)Nc2cccc(C(F)(F)F)c2)c1`, for which the inhibition was 2.04% (inactive). To `COc1cc(NC(=O)c2ccnnc2)cc(C(=O)Nc2cccc(C(F)(F)F)c2)c1` belongs 42.8% (inactive); to `Cc1ccc(C)c(N2CCN(S(=O)(=O)c3c(C)[nH]c(C)c3C(=O)N3CCCCC3)CC2)c1`, -4.36% (inactive); to `Cc1cc(C(=O)COc2ccccc2C(N)=O)c(C)n1CC1CCCO1` (stereo not drawn), -7.82% (inactive).

Turning to `Cc1cc(C(=O)COc2ccccc2C(N)=O)c(C)n1C`, the inhibition was -2.03% (inactive).

Turning to `O=C(O)/C=C\C(=O)Nc1ccccc1N1CCN(c2ccccc2)CC1`, the inhibition is -0.24% (inactive).

For `O=C(CSc1nnc2c(n1)[nH]c1ccccc12)Nc1ccc2c(c1)OCO2`, the inhibition is 0.35% (inactive). As to `COc1cc(CC(=O)N/N=C/c2ccc([N+](=O)[O-])cc2)c([N+](=O)[O-])cc1OC`, the inhibition was 2.69% (inactive). In the case of `CCSc1nnc(NC(=O)CCCOc2ccc(C)cc2)s1`, the inhibition was 1.29% (inactive). In the case of `CCC(C)NS(=O)(=O)c1ccc(NS(C)(=O)=O)cc1` (stereo not drawn) it was 4.07% (inactive). Regarding `CCC(C)NC(=S)Nc1ccc(F)cc1` (stereo not drawn), the inhibition is -4.81% (inactive). In the case of `O=C(Cc1cccs1)NCc1cccc(CNC(=O)Cc2cccs2)c1` it was 1.18% (inactive); in that of `COc1ccc(C2NCc3ccccc3-n3cccc32)cc1` (stereo not drawn), -8.78% (inactive); in that of `N#Cc1ccc(C(=O)NCCCSc2ccccc2)cc1`, -3.48% (inactive). To `CCC(C)N1CC(=O)N2C(c3ccc(OC)cc3OC)c3[nH]c4ccccc4c3C[C@H]2C1=O` (stereo partly drawn) belongs 6.67% (inactive); to `CCOc1ccc(OCCC(=O)OCC(=O)NC2CCCC2)cc1`, 4.34% (inactive).

Regarding `COc1ccc(-c2csc(NC(C)c3nc4cc(Cl)c(Cl)cc4n3CCCO)n2)cc1` (stereo not drawn), the inhibition is 35.7% (inactive). In the case of `CCCn1c(C(C)Nc2nc(-c3ccc(C)cc3)cs2)nc2cc(Cl)c(N3CCCCC3)cc21` (stereo not drawn) it was 44.2% (inactive); in that of `Cc1ccc(CN2CCC(c3cc(-c4cccs4)n[nH]3)CC2)cc1`, 42.8% (inactive). As for `COc1ccc(OC)c(-c2cc(C3CCN(C(=O)OC(C)(C)C)CC3)[nH]n2)c1`, the inhibition is -1.26% (inactive). In the case of `CCOC(=O)CN1CCC(c2cc(-c3ccc(Cl)cc3)n[nH]2)CC1` it was 0.17% (inactive); in that of `CC(C)(C)OC(=O)N1CCC(c2cc(-c3cccs3)n[nH]2)CC1`, 10.2% (inactive). To `COc1ccc(-c2cc(C3CCN(CC(O)C(F)(F)F)CC3)[nH]n2)cc1` (stereo not drawn) belongs 7.78% (inactive); to `COc1ccc(-c2cc(C3CCN(Cc4ccc([N+](=O)[O-])cc4)CC3)[nH]n2)cc1`, 39.6% (inactive). To `CCCCCOc1ccc(CSc2ncn[nH]2)cc1` belongs 29.4% (inactive).

In the case of `COc1cccc(CN2C(=O)C(C)Oc3ccccc32)c1` (stereo not drawn), the inhibition is -3.69% (inactive). In the case of `O=C(CSc1nncc2ccccc12)N1CCOCC1` it was -0.48% (inactive); in that of `O=C1COc2ccc(S(=O)(=O)CCC(=O)N3CCN(c4ccccc4)CC3)cc2N1`, -9.62% (inactive). To `O=C(NCCN1CCOCC1)c1ccc(Cl)nc1Cl` belongs -1.1% (inactive); to `CC(c1nc2ccccc2c(=O)[nH]1)N(C)c1ccc2ccccc2c1` (stereo not drawn), -13.1% (inactive); to `CN(CCOc1ccccc1)Cc1nc2cc(Cl)ccc2c(=O)[nH]1`, 58.8% (inactive). To `CCC(Sc1nc(C)cc(=O)[nH]1)C(=O)Nc1ccc(Cl)cn1` (stereo not drawn) belongs -1.49% (inactive); to `COc1ccc(CCN(C(=O)c2cccc(F)c2)C2CC(=O)N(c3ccc(OC)cc3)C2=O)cc1` (stereo not drawn), 2.05% (inactive). With `CCN(CC(=O)Nc1c(F)cccc1F)C(=O)CCCc1nc2ccccc2c(=O)[nH]1`, the inhibition was 5.24% (inactive). On to `Cc1cccc(CCNC(=O)CC2C(=O)NCCN2CC2CCCCC2)n1` (stereo not drawn), for which the inhibition was 0.82% (inactive). In the case of `CCOC(=O)c1c(NC(=O)CSc2ncccn2)sc2c1CC(C)(C)NC2(C)C` it was 8.68% (inactive); in that of `CCOC(=O)c1c(NC(=O)CSc2nc3ccccc3[nH]2)sc2c1CC(C)(C)NC2(C)C`, 35.9% (inactive); in that of `O=C(O)CC(Cc1ccc(Cl)cc1)C(=O)NCc1ccccc1` (stereo not drawn), -1.83% (inactive).

For `O=C(O)c1cnn(-c2nc(-c3cccc(F)c3)cs2)c1C(F)(F)F`, the inhibition was -9.37% (inactive). To `CCCNC(=O)c1ccccc1NC(=O)Nc1ccccc1C` belongs -3.01% (inactive); to `COc1ccc2cc1Oc1ccc(cc1)CC1c3c(cc(OC)c4c3Oc3cc5c(cc3O4)CCNC5C2)CCN1C` (stereo not drawn), 2.26% (inactive). With `COc1ccc2cc1Oc1ccc(cc1)C[C@H]1c3cc(c(OC)cc3CCN1C)Oc1c(OC)c(OC)cc3c1[C@H](C2)N(C)CC3`, the inhibition was -2.74% (inactive). In the case of `COc1ccc(NC(=O)C2CCCO2)cc1Cl` (stereo not drawn) it was 55.9% (inactive). To `COc1cc(C(=O)NCCOc2ccc(Cl)cc2)ccc1OCc1c(C)noc1C` belongs -3.72% (inactive).

As for `CCCC(=O)Nc1ccc2c(c1)nc(CN1CCCC1)n2C`, the inhibition is -1.98% (inactive).

Take `Cc1cc(C)n2nc(C(=O)OC(C)C(=O)c3ccccc3)nc2n1` (stereo not drawn): the inhibition is 7.53% (inactive). In the case of `O=C(NCCCn1ccnc1)c1cc(-c2cccnc2)nc2ccc(Br)cc12` it was 4.38% (inactive); in that of `Cc1ccc(-c2cc(C(=O)NCCCn3ccnc3)c3cc(Br)ccc3n2)o1`, 4.01% (inactive); in that of `COc1ccc(OCC(O)Cn2c(N)nc3c2c(=O)[nH]c(=O)n3C)cc1` (stereo not drawn), -6.1% (inactive). In the case of `CC1CCc2sc(-c3n[nH]c(=S)o3)cc2C1` (stereo not drawn) it was 4.83% (inactive); in that of `Cc1cc(C(=O)Nc2sc3c(c2C#N)CCC(C(C)(C)C)C3)no1` (stereo not drawn), -1.37% (inactive); in that of `Cc1[nH]c(C(=O)N/N=C/c2ccc(C(=O)O)cc2)c(C)c1C(=O)N/N=C/c1ccc(C(=O)O)cc1`, 2.47% (inactive).

In the case of `CCOC(=O)N1c2ccccc2Sc2ccccc21`, the inhibition was 10.8% (inactive).

For the compound `N/C(=N\OC(=O)N1c2ccccc2Sc2ccccc21)c1ccc(Br)cc1`, the inhibition is -4.44% (inactive). To `O=C(O)C(Cc1cnc[nH]1)NS(=O)(=O)c1ccc(Cl)cc1` (stereo not drawn) belongs 0.91% (inactive). To `CN1CCN(C(=S)c2ccc(N(C)C)cc2)CC1` belongs -4.96% (inactive). In the case of `O=[N+]([O-])c1cccc(/C=N/Nc2nccnc2Cl)c1` it was -0.09% (inactive); in that of `COc1ccc(CN2CCC(N3CC(C)OC(C)C3)CC2)c(OC)c1` (stereo not drawn), 1.06% (inactive); in that of `COc1cc(-c2ccc3oc(-c4ccsc4)c(C#CC4(O)CCCCC4)c3c2)cc(OC)c1OC`, 51.2% (inactive). For the compound `CC(C)n1nnc2c(=O)oc3ccccc3c21`, the inhibition is 48% (inactive). In the case of `CCn1nnc2c(=O)oc3ccccc3c21` it was 28.6% (inactive); in that of `CC1CC(C)CN(C(=O)Cn2nnc(-c3ccc(Br)cc3)n2)C1` (stereo not drawn), 2.83% (inactive); in that of `CCOC(=O)Cn1c(C)cc(=O)c2cccc(C)c21`, 16.2% (inactive). In the case of `CCOC(=O)Cn1c(=O)cc(C)c2cccc(C)c21` it was 57.9% (inactive). `COc1ccc(CC(=O)NCc2nnc(SCC(=O)Nc3ccccc3)n2C)cc1`: the inhibition was 4.29% (inactive). To `O=C(NCC(=O)N1CCN(c2ccccc2O)CC1)c1ccccc1` belongs 7.74% (inactive).

Regarding `CCCCCCC1CC(CCc2nc(=S)[nH][nH]2)C(=O)O1` (stereo not drawn), the inhibition is -0.55% (inactive). In the case of `COC(=O)c1cc(C(=O)NCC2CCCCC2)cc([N+](=O)[O-])c1` it was -5.46% (inactive).

`O=C(NCC1CCCCC1)c1cccc([N+](=O)[O-])c1`: the inhibition was 4.44% (inactive).

`CCOC(=O)C1(CC2CC2)CCN(Cc2cc(Cl)c(O)c(OC)c2)CC1`: the inhibition was -1.14% (inactive). For `CCCCn1c(=O)c(C(=O)NCc2ccc(Cl)cc2)c(O)c2ccccc21`, the inhibition was 13% (inactive).

Broadly, the inhibition is the change of the read-out against control, counted positive when it falls.
